# The campaign covered roughly 100,000 compounds. About 770 (0.77%) were called active. The sample as a whole holds a higher share of actives than the screen did. Unmarked numbers belong to inactive results. Rule as the data show it: active = inhibition above about 50%; inactive = the rest.
# Biological target: Gag-Pol polyprotein (Human immunodeficiency virus type 1 group M subtype B (isolate HXB2)) (UniProt P04585)
# Experiment: RNase H inhibition, HIV 1 Gag Pol polyprotein, FRET biochemical assay, screening (AID 372)
# Settings: HIV-1 RT RNase H, FRET RNA/DNA substrate fluorescence; at 10 µM; active compounds read high
row,SMILES,inhibition
1,O=C(O/N=C/c1ccc([N+](=O)[O-])cc1)c1cccs1,1%
2,Cc1nnc(SCc2ccc(F)cc2)s1,0%
3,Cc1cc(C)c2oc(-c3ccc(C)c(NC(=O)COc4cccc(C)c4C)c3)nc2c1,0%
4,O=C(c1nn2c(C(F)(F)F)cc(-c3ccc(F)cc3)nc2c1Cl)N1CCOCC1,3%
5,NC(=O)c1c(/N=C/c2cc(Cl)cc(Cl)c2O)sc2c1CCCC2,11%
6,Cc1ccc(N=Cc2ccco2)c(C)c1,29%
7,Ic1ccc(Nc2nc3ccccc3nc2Nc2ccc(I)cc2)cc1,34%
8,COCCOC(=O)C1=C(C)NC(=O)NC1c1ccc(C)s1 (stereo unspecified),8%
9,O=C(/C=C/c1ccco1)/C=C/c1ccc(-c2ccc(Cl)c(Cl)c2)o1,52% (active)
10,O=[N+]([O-])c1ccc(Cl)cc1NC(c1ccccc1)c1ccccc1,12%
11,Clc1cccc(NCc2ccncc2)c1,2%
12,CNC(=O)OCCc1ccc(-c2ccccc2)o1,4%
13,CC(C)c1ccccc1OCCCN1CCCCC1,56% (active)
14,COc1ccc(-c2noc(-c3cccc(I)c3)n2)cc1,22%
15,CCc1c(C)sc(NC(=O)c2ccc(OC)c(OC)c2)c1C(=O)OC,16%
16,CN(c1ccc(C(=O)N2CCN(c3ccccc3)CC2)cc1)S(=O)(=O)c1ccccc1,6%
17,O=C(Cc1csc(-c2ccccc2)n1)Nc1nccs1,0%
18,O=S(=O)(Nc1cccc(I)c1)c1ccc2ccccc2c1,52% (active)
19,CCOc1cc(/C=C/C(=O)O)c(Br)cc1OC,8%
20,O=C(NC(=S)Nc1ccc(O)c(-c2nc3ccccc3o2)c1)c1ccc([N+](=O)[O-])cc1,9%
21,CC(c1ccccc1)C1CC(=O)N(c2ccc(F)cc2)C1=O (stereo unspecified),0%
22,N#Cc1c(-c2cccc(Br)c2)c(C#N)c2nc3ccccc3n2c1N,9%
23,O=C(CSc1nc2ccccc2s1)Nc1ccc(Cl)cc1,37%

row,SMILES,inhibition
1,O=C(O)CCCCCCCCCCN1C(=O)/C(=C/c2ccc(Br)cc2)SC1=S,25%
2,CCN1C(=O)/C(=C2\SC(=S)N(CC(=O)O)C2=O)c2ccccc21,7%
3,CC(=O)C1=C(O)C(=O)N(Cc2ccccc2)C1c1ccc([N+](=O)[O-])cc1 (stereo unspecified),12%
4,O=C1/C(=C/c2cccc(O)c2)SC(=S)N1c1ccc(O)cc1,26%
5,CC1=CC(C)(C)N(C(=O)CSc2nc3ccccc3s2)c2cc(C)ccc21,20%
6,O=C(N/N=C/c1ccc(O)c(O)c1)c1cccc(I)c1,44%
7,Cc1ccc(N(CC(=O)N/N=C/c2cccc(Cl)c2)S(=O)(=O)c2ccc(F)cc2)cc1,13%
8,COc1ccc2c(c1)-c1c(ssc1=S)C(C)(C)N2C(=O)/C=C/c1ccc(OC)c(OC)c1,27%
9,O=C1NC(=S)NC(=O)C1=Cc1ccc(OCc2ccccc2Cl)cc1,35%
10,CC(=O)Nc1nc(-c2ccc(Cl)cc2)nc(C)c1C(C)=O,3%
11,CCCCOc1ccc(C(=O)N2CCCc3ccccc32)cc1,13%
12,Fc1ccccc1COc1cccc(/C=N/Nc2ccccc2)c1,11%
13,O=C(/C=C/c1ccc2c(c1)OCO2)NCc1ccc(Cl)cc1Cl,11%
14,CC(=O)C1=C(C)NC(SCC(=O)c2ccc(C)cc2)=C(C#N)C1c1ccc(Br)cc1 (stereo unspecified),18%
15,Cc1cccc(N2C(=O)NC(=O)/C(=C\c3ccc(Oc4ccc([N+](=O)[O-])cn4)cc3)C2=O)c1,13%
16,O=C1C=C/C(=N\S(=O)(=O)c2ccccc2)C=C1Cl,19%
17,O=C(Nc1ccc(Cl)c(-c2nc3ccccc3s2)c1)c1ccccc1F,14%
18,CCC(=S)/C=C1\Sc2ccc(OC)cc2N1CCCS(=O)(=O)O,11%
19,O=C(Nc1ccc(N2CCOCC2)c(Cl)c1)c1cc([N+](=O)[O-])ccc1Cl,24%
20,CCOC(=O)c1c(NC(=O)Cc2ccc(OC)cc2)sc2c1CCN(C(=O)OCC)C2,50% (active)
21,COc1cc(/C=C2\SC(=S)N(NC(=O)c3ccc(Br)cc3)C2=O)ccc1O,23%
22,Cc1ccc2nc(-c3c(-c4ccccc4)c4cc(C)ccc4[nH]c3=O)cc(-c3ccccc3)c2c1,31%
23,CCOC(=O)C1CCN(C(=O)c2cc(C(=O)OC)cc([N+](=O)[O-])c2)CC1,54% (active)
